Source: PubChem
The list is not random: actives were taken first. Their share in the collection is about 4%.
Measles CPE: protection of cells from measles virus; Measles virus-infected cells, CPE protection, absorbance; protection (pct of control), % at 4 µM; 140,000 tested, 1.5% active; in the data active means protection mostly above about 24%, no sharp cut-off; inactive means mostly below about 26%
Cl transport mod: modulates chloride dependent transport by human KCC2. KCC2 cells, thallium flux FluoZin-2 fluorescence. Q9H2X9. 190,000 tested, 2.2% active. B-score of Tl+ flux slope (higher = more flux/activation; lower = inhibition) at 10 µM;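 active means thallium flux slope and its plate-corrected score both differing from the plate sample mean at a set confidence after two filtering rounds, in either direction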;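 further: slope of fluorescence scaled to starting intensity during 10 to 20 s after thallium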
HSV replic up: increases HSV replication in cells. 220,000 tested, 0.005% active. HSV replication augmentation in cells, fold increase. maximum fold increase; in the data active means maximum fold increase above about 1.5; tested in PC3 cells
Arbovirus anti: antivirals against arbovirus infection. arbovirus infection cell-based antiviral screen. inhibition, % at 10 µM. 200,000 tested, 0.37% active. AID 1251; in the data active means inhibition above about 30%
ROMK primary: human ROMK K+ channel modulation, primary screen; P48048; Tet-inducible ROMK, thallium flux fluorescence; actives lie on both sides; B-score at 10 µM; 130,000 tested, 2% active; AID 1918;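 active means signal ratio slope over the read window, or its plate-corrected B-score, at least 3 SD from the plate mean, either direction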;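 further: B-score of the F/F0 ratio slope over 7 to 12 s after thallium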
Target sequence (P48048 whole entry, looked up): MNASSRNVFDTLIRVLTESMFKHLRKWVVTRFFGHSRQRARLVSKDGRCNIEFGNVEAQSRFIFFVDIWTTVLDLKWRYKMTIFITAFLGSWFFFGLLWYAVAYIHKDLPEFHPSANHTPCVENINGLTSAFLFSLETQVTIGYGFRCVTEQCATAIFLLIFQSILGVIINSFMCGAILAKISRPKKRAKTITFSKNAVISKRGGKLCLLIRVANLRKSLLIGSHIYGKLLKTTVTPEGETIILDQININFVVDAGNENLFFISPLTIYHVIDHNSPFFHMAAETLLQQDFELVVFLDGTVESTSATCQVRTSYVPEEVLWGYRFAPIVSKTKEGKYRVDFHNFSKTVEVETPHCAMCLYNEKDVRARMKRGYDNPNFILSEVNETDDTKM
An asterisk follows results filed as active.

COc1cccc(C2CC(c3c(-c4ccccc4)c4cc(Cl)ccc4[nH]c3=O)=NN2S(C)(=O)=O)c1OC (centres undefined) was read as Measles CPE 68.5*, Cl transport mod -0.403, HSV replic up inactive, Arbovirus anti -41.1 and ROMK primary -0.765.
Screening O=C(NCc1ccccc1F)c1ccc(S(=O)(=O)Nc2cccc(C(F)(F)F)c2)cc1 returned Measles CPE 30.7*, Cl transport mod 2.13, HSV replic up inactive, Arbovirus anti -10.8 and ROMK primary -0.473.
Cc1nonc1OCCNCCNc1ccc([N+](=O)[O-])cc1Cl was read as Cl transport mod -1.31, HSV replic up inactive, Arbovirus anti 0.9 and ROMK primary -3.01.
`CCOC(=O)C1(CC2CC2)CCN(Cc2cnc(-c3ccc(OC)cc3)nc2)CC1` gave Cl transport mod -0.0675, HSV replic up inactive, Arbovirus anti 10.6 and ROMK primary -0.762.
Screening CCOc1ccc(S(=O)(=O)NCCC(=O)OC(C)C(=O)N2CCc3ccccc32)cc1 (centres undefined) returned Measles CPE 53.5*, HSV replic up inactive and Arbovirus anti 8.1.
`Cn1c(=O)c2c(SCC(=O)N3CCC(Cc4ccccc4)CC3)nc(C3CC3)nc2n(C)c1=O` gave Arbovirus anti -7.2.
Screening Cc1cc(C)n2nc(-c3ccc(F)cc3)nc2n1 returned Measles CPE 23.4*, Cl transport mod -0.716, HSV replic up inactive and Arbovirus anti -0.9.
`CCOC(=O)C1(CC2CCCCO2)CCN(Cc2ccc(OC)cc2F)CC1` (centres undefined) gave Cl transport mod 0.371, HSV replic up inactive and Arbovirus anti -0.7.
Screening Cc1cc(NC(=O)c2noc3c2CCc2ccccc2-3)no1 returned Measles CPE 4.5 and Arbovirus anti -2.4.
For Cc1cccc(S(=O)(=O)c2c(N)n(/N=C/c3ccccc3)c3nc4ccccc4nc23)c1 the results were Measles CPE 59.5*, Cl transport mod 0.331, HSV replic up inactive, Arbovirus anti -2.4 and ROMK primary 0.813.
CC1(C)CC(=O)C2=C(C1)NC(=O)CC2c1cccc(F)c1 (centres undefined) was read as Measles CPE 43.4*, Cl transport mod -0.901, HSV replic up inactive, Arbovirus anti 2.1 and ROMK primary 0.51.
`O=C(CCCc1cccs1)Nc1nccs1` gave Cl transport mod 0.265, HSV replic up inactive, Arbovirus anti -1.8 and ROMK primary -0.553.
For Oc1ccc(Br)cc1-c1cc(-c2ccccc2)n[nH]1 the results were Measles CPE -0.5, Cl transport mod 0.181, HSV replic up inactive and Arbovirus anti 36.1*.
COc1ccc(C(=O)c2ccc(OC)c(OC)c2)cc1OC was read as Measles CPE 6.2, HSV replic up inactive, Arbovirus anti -3.4 and ROMK primary 0.186.
For Cc1cc2ncn(C(=O)c3cc(-c4ccccc4)nc4ccccc34)c2cc1C the results were Measles CPE 29.2*, Cl transport mod 0.587, HSV replic up inactive, Arbovirus anti -10.1 and ROMK primary 0.747.
For O=C(Nc1ccccc1OC(=O)c1ccc(Cl)cc1)c1ccc(Cl)cc1 the results were Measles CPE 79.4*, Cl transport mod 0.109, HSV replic up inactive and Arbovirus anti 28.7.
Screening Cc1ccc(OC2=NS(=O)(=O)c3ccccc32)cc1 returned Measles CPE 27.7*, HSV replic up inactive, Arbovirus anti -6.5 and ROMK primary 0.212.
Screening O=C(c1ccc(CN2CCOCC2)cc1)N1CCN(Cc2ccccc2)CC1 returned Measles CPE 43.6*, Cl transport mod -0.834, HSV replic up inactive, Arbovirus anti -0.8 and ROMK primary 0.0219.
COC(=O)Cc1ccc(NC(=S)N2CCN(c3ccc(OC)cc3)CC2)cc1 was read as Measles CPE 34.1*, Cl transport mod 0.0504 and Arbovirus anti 3.5.
`CCc1c(C)nc2[nH]nc(NC(=O)C(F)(F)F)n2c1=O` gave Measles CPE 51.0*, HSV replic up inactive, Arbovirus anti 6.3 and ROMK primary 1.02.
`O=C(CSc1ccc2ccccc2c1)Nc1nc2ccccc2[nH]1` gave Measles CPE 42.5*, Cl transport mod -0.0395, HSV replic up inactive, Arbovirus anti -9.4 and ROMK primary 0.406.
Screening CC1=NN(c2nc(-c3ccc(C)cc3)cs2)C(=O)C1N=Nc1ccc2ccccc2c1 (centres undefined) returned Measles CPE 7.2, HSV replic up inactive and Arbovirus anti 4.3.
For NS(=O)(=O)c1ccc(NNC(=O)c2ccc(F)cc2F)cc1 the results were Cl transport mod 1.06, HSV replic up inactive and ROMK primary -0.746.
For C[N+]1(CC#CC(O)(c2ccccc2)c2ccccc2)CCCC1 the results were Measles CPE 7.4, Cl transport mod 0.837, HSV replic up inactive, Arbovirus anti -1.1 and ROMK primary 0.0338.
For O=C1C2C3C=CC([C@@H]2C(=O)N1Cc1cccnc1)C31CC1 (some centres undefined) the results were Measles CPE 45.0*, Cl transport mod 0.208, HSV replic up inactive and Arbovirus anti 5.2.
`O=C(c1ccccc1)N1CCN(C(=O)c2ccccc2)CC1` gave Measles CPE 37.6*, Cl transport mod 0.0987, HSV replic up inactive and Arbovirus anti -0.3.
`O=C(CC(=O)Nc1cccc(Cl)c1)N/N=C\c1ccccc1` gave Measles CPE 7.9, Cl transport mod 0.395, HSV replic up inactive and Arbovirus anti -1.9.
`CCCCn1c(SCC(=O)Nc2nnc(CC)s2)nc2ccccc2c1=O` gave Measles CPE 32.5*, Cl transport mod 0.282, HSV replic up inactive, Arbovirus anti -10.6 and ROMK primary 1.44.
Nc1cc(N)nc(SCC(=O)NCC2CCCO2)n1 (centres undefined) was read as Measles CPE 31.1*, Cl transport mod -1.58, HSV replic up inactive and Arbovirus anti 6.7.
Screening C=CCc1cccc2cc(C(=O)Nc3ccccc3C(=O)O)c(=O)oc12 returned Cl transport mod -1.1, HSV replic up inactive, Arbovirus anti 32.4* and ROMK primary -1.3.
For Cc1ccc(S(=O)(=O)N2CCOCC2)cc1NC(=O)CNCc1ccccn1 the results were Cl transport mod 0.0101 and HSV replic up inactive.
Screening O=C(N/N=C/c1cccs1)c1ccccn1 returned Measles CPE 42.2*, Cl transport mod -0.0861, HSV replic up inactive, Arbovirus anti 7.3 and ROMK primary -0.491.
Screening COC(=O)c1sc(NC(=S)NC(=O)c2ccccc2Cl)nc1C returned Measles CPE 6.3, Cl transport mod 50.4*, HSV replic up inactive and Arbovirus anti -14.3.
For FC(F)(F)c1n[nH]c(=S)n1/N=C/c1ccco1 the results were Measles CPE 9.5, Cl transport mod -1.94, HSV replic up inactive and Arbovirus anti 10.1.
`CC(=O)NCCn1c(SCC(=O)NCCC(C)C)nc2ccccc2c1=O` gave Measles CPE 60.5*, HSV replic up inactive and Arbovirus anti 3.8.
For CC(C)CC(=O)N1CCN(S(C)(=O)=O)CC1 the results were Measles CPE 1.6, Cl transport mod 6.37*, HSV replic up inactive and Arbovirus anti 3.7.
